# Bioassay records deposited in PubChem BioAssay by National Center for Advancing Translational Sciences (NCATS).
# Compounds with a hit are over-represented: about 0.52% of the library has one in this group of screens.
# Lamin A splicing: qHTS Assay for Modulators of Lamin A Splicing; HeLa LMNA splicing GFP/RFP minigene ratio, 48 h; Potency, µM (doses to about 46.1 µM), inactives show at the top dose ratio change, negative = inhibition, usual class: inhibitors; hit rate 0.01% among 200,000; AID 1487, 2009; active = well fitted inhibition curve with a large enough effect in the signal ratio, with a control signal flat, not every such curve was filed as active; inconclusive = small, poorly fitted or top-dose-only effect, or effect the other way, or a change in a side signal; the % refers to the signal ratio
#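 S3 HeLa stable clones carrying a lamin A-EGFP splicing minigene plus DsRed2 were seeded at 600 cells/well in Opti-MEM with 2% FBS, pin-dosed and incubated 48 h at 37°C. Acumen cytometry (488 nm) gave the GFP/RFP total-intensity ratio.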
# Luc counter: Counterscreen for Luciferase (Kinase-Glo TM) Inhibition; Luciferin 4-monooxygenase (Photuris pensylvanica), Q27757; Kinase-Glo luciferase, ATP luminescence, 8 min; Potency, µM (top dose mostly 38.3 µM), for the others: at the highest dose activity change, negative = inhibition, usual class: inhibitors; hit rate 0.28% among 200,000; AID 1379, 2008; also: nearly all actives have a fitted effect of over 60% in size
#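 Compound is pinned into ATP-containing buffer (10 uM ATP, imidazole pH 7.2, 7 mM MgCl2). Kinase-Glo luciferase reagent is then added. Light output is recorded following an 8-min room-temperature incubation.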
# GAA glycogen: qHTS Assay for Inhibitors and Activators of Human alpha-Glucosidase Cleavage of Glycogen; Lysosomal alpha-glucosidase (Homo sapiens), P10253; recombinant GAA, glycogen substrate, Amplex Red glucose oxidase fluorescence; Potency, µM (doses to about 76.4 µM), for inactives: at the top dose activity change, negative = inhibition, usual class: inhibitors; hit rate 0.38% among 300,000; AID 2100, 2009;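 also: 0% = full enzyme reaction and -100% = no-enzyme basal signal; the screen sought inhibitors and activators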
#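 Natural-substrate format: glycogen cleavage by 4 nM human enzyme, glucose read by Amplex Red coupling (Ex 573, Em 610 nm). Normalized to enzyme and no-enzyme controls.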
# N370S GC mod: qHTS Assay for Inhibitors and Activators of N370S glucocerebrosidase as a Potential Chaperone Treatment of Gaucher Disease; N370S GC spleen homogenate, 4MU-glucoside fluorescence; Potency, µM (series often up to 59.4 µM), without a hit: at the top dose activity change, negative = inhibition, usual class: inhibitors; hit rate 0.092% among 330,000; AID 2101, 2009;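 also: 0% = full enzyme activity and -100% = no enzyme basal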
# GAA spleen mod: qHTS Assay for Inhibitors and Activators of Human alpha-Glucosidase From Spleen Homogenate. Lysosomal alpha-glucosidase (Homo sapiens), P10253. human spleen homogenate, 4-MU-alpha-glucoside fluorescence. Potency, µM (series often up to 79.9 µM), for the others: at the top dose activity change, negative = inhibition, actives largely listed as inhibitors. hit rate 0.006% among 240,000. AID 2112, 2009;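 also: 0% = enzyme with vehicle and -100% = no enzyme basal signal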
#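 Human spleen homogenate (1 ug) with 4-methylumbelliferyl-alpha-D-glucopyranoside (1 mM final) in 50 mM citrate/phosphate pH 5.0, 0.01% Tween-20; 40 min at 37 C. Stopped at pH 10; 4-MU fluorescence Ex 365/Em 440 nm; AC50 by Hill fit.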
# GAA inhib: qHTS Assay for Inhibitors of Human alpha-Glucosidase as a Potential Chaperone Treatment of Pompe Disease. Lysosomal alpha-glucosidase (Homo sapiens), P10253. purified human GAA, 4-MU-alpha-glucoside fluorescence. Potency, µM (highest dose often 76.9 µM), inactives show at the highest dose activity change, negative = inhibition, actives largely listed as inhibitors. hit rate 0.005% among 200,000. AID 1466, 2008;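 also: plate controls were uninhibited enzyme wells for no effect and no-enzyme background for full effect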
#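 Human alpha-glucosidase, 4 nM, pre-mixed with test compounds before 400 uM 4-methylumbelliferyl substrate; 20 min room temperature at pH 5.0. Fluorescence read after pH 10 stop; AC50 values from Hill-equation fits.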
# * = called active by the depositor; ? = inconclusive; / = not tested or not shown; [ ] = dose if it differs, or a comment. Unless noted, calls follow the shape of the dose curve; as a rule, active = well fitted curve in the direction sought with a large enough effect; inconclusive = small, poorly fitted or top-dose-only effect, or another doubt; inactive = no such curve, though single readings can be large; an effect the other way counts as inactive or inconclusive. Unless noted, % is scaled to controls: 0 for no effect and ±100 for the full control effect; potency is read from the fitted curve at half-maximal effect.
SMILES,Lamin A splicing,Luc counter,GAA glycogen,N370S GC mod,GAA spleen mod,GAA inhib
Cc1ccc(-c2nc3n(n2)Cc2ccccc2-3)cc1,?,?,7%,3%,5%,-2%
[ClH+][Cu][ClH+].[Cu].[OH2+]c1ccc2ccccc2c1CN1CCCCC1.[OH2+]c1ccc2ccccc2c1CN1CCCCC1,/,-7%[7.66 µM],/,/,/,/
O=C(Nc1cccc(Cl)c1)OCC#CCCl,/,/,/,1%,-1%,/
Cc1ccc(O)c(Nc2nc(-c3ccccc3)nc3ccccc23)c1,/,/,-24%[76.3 µM],?,/,/
O=C(COc1ccccc1)Nc1nnc(SCc2cc(=O)n3cc(Cl)ccc3n2)s1,2%[46 µM],/,/,/,/,/
COc1ccccc1NC(=O)Cn1c(=O)n(CCCCCC(=O)NCc2ccccc2)c(=O)c2sccc21,/,/,2%[76.3 µM],/,/,/
COC(=O)C1CSc2[nH]c(=O)sc2C1c1ccc(OC)c(OC)c1 (stereo unspecified),-8%,-3%,18µM*,-5%,-6%,10%
Cc1cccc(N2CCN(c3nc4nonc4nc3N3CCSCC3)CC2)n1,-2%[46 µM],-3%,10µM*,-27%,5%,11%
Cc1cccn2c(=O)c(C=Nc3c(C)n(C)n(-c4ccccc4)c3=O)c(N3CCCC3)nc12,?,-1%,11µM*,6%,-3%,-2%
NCCc1ccc(O)c(O)c1,?,-4%,2µM*,4%,9%,6%[15.4 µM]
Cc1ccsc1/C=N/Nc1nc(=O)[nH]nc1C,?,4.5µM*,1%,-7%,-4%,-13%
CCOC(=O)C(=O)Nc1cc(C)on1,/,13µM*,17%,2%,10%,13%
CCOc1ccc(OCC)c(S(=O)(=O)NNC(=O)c2c(C)nc3ccccn23)c1,9%,-1%,8%,-1%,-8%,-3%
CCn1c(C)nc2cc(-c3nc4n(n3)Cc3ccccc3-4)ccc21,-11%,2.2µM*,4%,3%,-12%,0%
COC(=O)c1sccc1-n1cccc1C(=O)C(=O)Nc1ccc(F)cc1,/,-3%,13%,10%,6%,9%
COc1ccc(-c2cc3nc(C)cc(N)n3n2)cc1,14%,7.9µM*,1%,-20%,1%,-4%
O=C(NNC(=O)c1cccs1)c1ccco1,-7%[46 µM],-7%,4%,3%,4%,?
Cc1ccc(NC(=O)Cn2nnnc2-c2ccccc2N)cc1,/,/,10%[76.3 µM],/,/,/
CCOc1ccccc1CNC(=O)C1CCN(c2nn3cc(-c4ccc(F)cc4)nc3s2)CC1,7%[46 µM],/,-5%[76.3 µM],/,/,/
CC(C)C1Nc2c(O)cc(Cl)c([N+](=O)[O-])c2C2C=CCC21 (stereo unspecified),-19%[46 µM],-5%,14µM*,-18%,-2%,15%
Cc1ccc(Cl)cc1N1CCN(S(=O)(=O)c2ccc3[nH]c(=O)c(=O)[nH]c3c2)CC1,-1%[9.22 µM],6%,3%,8.9µM*,0%,-4%
CCOc1ccc(C(=O)Nc2ccc3nn(-c4ccc(OC)c(Cl)c4)nc3c2)cc1,22%[46 µM],/,/,/,/,/
COC(=O)c1ccc(NC(=O)C(=O)c2cccn2C)cc1,-9%[46 µM],13µM*,7%,-5%,/,-5%
COc1ccc(C(=O)/C=C/Nc2c(C)n(C)n(-c3ccccc3)c2=O)cc1OC,?,3%,3.1µM*,3%,2%,?
C#CCOCCOCCOCCNc1nc(N2CCN(C(=O)CCCCCCCCCCNC(=O)[C@H](CCCN=C(N)N)n3cc(C[C@@H](C)CC)nn3)CC2)nc(N2CCN(C(=O)CCCCCCCCCCNC(=O)[C@@H]([C@H](C)CC)n3cc(CCCCCN)nn3)CC2)n1,/,/,/,5.6µM*,/,/
SMILES,Lamin A splicing,Luc counter,GAA glycogen,N370S GC mod,GAA spleen mod,GAA inhib
O=C(/C=C/Nc1ccccc1O)c1ccco1,/,/,16µM*,-7%,-1%,/
CCS(=O)(=O)N1CCCc2cc(C(=O)Nc3cccc(C(C)=O)c3)ccc21,/,/,35µM*,/,/,/
COC(=O)[C@@]1(Cc2ccccc2)[C@H]2c3cc(C(=O)N4CCCC4)n(Cc4ccc(S(C)(=O)=O)cc4)c3C[C@H]2CN1C(=O)c1ccccc1,/,-4%,/,-19%,2%,/
O=C(O)C1Nc2c(O)cccc2C2C=CCC12 (stereo unspecified),-6%,-3%,?,22%,-5%,2%
COc1ccc(NC(=O)C2CCN(C(=O)c3sc4nc[nH]c(=O)c4c3C)CC2)c(OC)c1,-6%[46 µM],/,/,/,/,/
COc1cc(/C=C/c2nc3ccccc3s2)cc(OC)c1O,/,-4%,18µM*,-10%,-11%,-10%
Cc1ccc(Nc2c(-c3ccsc3)nc3c(C)cccn23)cc1,/,/,11µM*,/,/,/
CC(C)c1nc(C(=O)N2CCc3c([nH]c4ccccc34)C2c2ccccn2)cs1 (stereo unspecified),/,0%,-21%,-28%,4%,?
CC(C)N=c1scc(-c2ccco2)n1/N=C/c1ccc(O)c(O)c1,?,-5%,7.1µM*,-14%,-2%,-13%
Cc1ccccc1Cn1c(=O)n(Cc2ccc(Cl)cc2)c(=O)c2cccnc21,/,/,8%[76.3 µM],/,/,/
COc1ccc(/C=N/Nc2ncc(-c3ccccc3)cn2)c(OC)c1,-8%,-1%,1%,-5%,-5%,-3%
CCc1ccc(S(=O)(=O)Nc2ccc3oc(C)c(C(=O)OCCOC)c3c2)cc1,/,/,-23%[76.3 µM],/,/,/
CCOC(=O)C1CCN(C(c2ccccc2OC)c2c(O)cc(C)n(CCOC)c2=O)CC1 (stereo unspecified),-5%[46 µM],/,/,/,/,/
CN(CCC(=O)O)S(=O)(=O)c1ccccc1,/,-2%[7.66 µM],/,/,/,/
Cc1ccc(S(=O)(=O)Nc2nc(C)c(NC(=O)OCCCl)s2)cc1,10%,-5%,22µM*,4%,-6%,-4%
Oc1ccc(-c2nc3ccccn3c2NCc2ccc3c(c2)OCO3)cc1,2%,-7%,35µM*,?,-23%,9%
COc1ccc(OC)c(CCNc2nc3cc(OC)c(OC)cc3c3nc(-c4cccnc4)nn23)c1,/,/,-6%[76.3 µM],/,/,/
C(=N\Nc1nc2ccccc2s1)/c1cccs1,?,-1%,?,5%,-12%,-7%
C=CCNC(=S)NN=C1CCCCCCC1,/,0%,35µM*,0%,-7%,10%
Cc1ccc(C(=O)N2CCc3ccccc32)o1,-13%,13µM*,-11%,15%,-4%,-1%
Cc1ccnc2nc(C(=O)Nc3ccc4c(c3)OCO4)nn12,-5%,13µM*,5%,-5%,-3%,3%
CCOc1cc(CNc2ccc(N(C)C)cc2)cc(Br)c1OCC(=O)NC(C)(C)C,?,3%,20µM*,-8%,-6%,?
C[C@H](O)C(N)C(=O)O (stereo partly specified),/,/,/,0%,2%,/
